The list is not random: actives were taken first. Their share in the collection is about 7.3%.
uPA surface inh = cell surface uPA generation inhibition. cell surface uPA generation assay, qHTS. Potency, µM (titrated, usually from 38.3 µM), inactives show top-dose activity change, negative = inhibition, most hits filed as inhibitors. AID 540303. hit rate 0.31% among 330,000; active means well fitted inhibition curve with a large enough effect; inconclusive means small, poorly fitted or top-dose-only effect; inactive means no such curve, though single readings can be large or run the other way; tested in mouse RAW 264.7 cells; further: on the % scale 0 is the no-effect control and ±100 the full control effect; nearly all actives have a fitted effect of over 55% in size
FLuc counter = inhibits or activates purified firefly luciferase, miR-21 counter-screen. P08659. purified FLuc, Km substrates, luminescence inhibition. Potency, µM (titrated, usually from 57.5 µM), inactives show at the highest dose activity change, negative = inhibition, hits mostly inhibitors. hit rate 6.9% among 360,000. AID 588342;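 further: plate controls were vehicle for no effect and reference inhibitor for full effect; nearly all actives have a fitted effect of over 55% in size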
Target sequence (P08659 whole entry, looked up): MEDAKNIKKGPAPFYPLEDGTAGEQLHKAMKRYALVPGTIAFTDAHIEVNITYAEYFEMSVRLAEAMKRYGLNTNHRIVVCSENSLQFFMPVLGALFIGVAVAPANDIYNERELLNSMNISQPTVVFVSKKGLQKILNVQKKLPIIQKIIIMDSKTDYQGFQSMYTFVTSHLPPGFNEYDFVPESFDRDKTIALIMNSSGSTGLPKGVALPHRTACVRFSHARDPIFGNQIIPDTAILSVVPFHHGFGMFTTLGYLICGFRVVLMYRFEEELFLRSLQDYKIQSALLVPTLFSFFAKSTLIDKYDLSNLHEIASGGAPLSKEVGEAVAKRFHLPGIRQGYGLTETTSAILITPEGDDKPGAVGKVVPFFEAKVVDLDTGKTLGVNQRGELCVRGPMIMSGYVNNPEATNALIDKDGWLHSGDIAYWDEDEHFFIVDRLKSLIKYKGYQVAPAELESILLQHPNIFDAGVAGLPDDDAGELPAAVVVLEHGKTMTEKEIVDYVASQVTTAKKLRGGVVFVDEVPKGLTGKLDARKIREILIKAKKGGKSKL
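Purified P. pyralis luciferase, 10 nM final, with Km-level 10 uM D-luciferin and 10 uM ATP in 50 mM Tris acetate pH 7.5, 10 mM Mg acetate, 0.01% Tween-20, 0.05% BSA; 6-point qHTS titration about 60 µM downward; luminescence read.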
Rab9 promoter act = Rab9 promoter activation; hit rate 2.8% among 320,000; Potency, µM (doses to about 9.22 µM), inactives show at the top dose activation, negative = inhibition, most hits filed as activators; Huh7 Rab9 promoter-luciferase reporter, luminescence, 24 h; further: % of control where 0% means no effect; nearly all actives have a fitted effect of over 60% in size
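Cell-based reporter: Huh7 stable for Rab9 promoter-driven luciferase, plated in reduced-serum medium with 10% FBS at 1500 cells/well, compound-treated 24 h at 37 °C, luminescence read after 10 min reagent.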
SMN2 splice up = increases expression of the SMN2 splice variant; hit rate 2.8% among 210,000; Potency, µM (highest dose often 46.1 µM), for the others: at the highest dose activity change, positive = activation, hits mostly activators; HEK293 SMN2-luciferase splicing reporter, luminescence, 30-36 h; further: % of control where 0% means no effect; nearly all actives have a fitted effect of over 55% in size
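HEK293 cells carry an SMN2 minigene-luciferase reporter in which exon 7 inclusion puts luciferase in frame. Cells were seeded at 2000 cells/well, attached for 10-12 hours, then exposed to compounds for 30-36 hours at 37C before ONE-Glo luminescence.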
NPC1 promoter act = activates the NPC1 promoter; Huh7 NPC1 promoter luciferase reporter, 24 h; Potency, µM (doses to about 9.22 µM), for the others: at the highest dose activation, actives largely listed as activators; hit rate 2.4% among 320,000; AID 485313; further: % of control where 0% means no effect; nearly all actives have a fitted effect of over 60% in size
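NPC1 promoter–luciferase Huh7 cells; 24 h compound; luminescence.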
ELG1 genotoxic = induces genotoxicity in HEK293T cells with luciferase-tagged ELG1 | hit rate 1.3% among 330,000 | Potency, µM (series often up to 46 µM), without a hit: at the top dose activity change, positive = activation, hits mostly activators | HEK293T ELG1-luciferase reporter, luminescence, 16 h | AID 504466; further: % of control where 0% means no effect; nearly all actives have a fitted effect of over 60% in size
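After overnight (16 hr) compound treatment at 37 °C, ELG1-luciferase HEK293T cells were lysed with ONE-Glo; luminescence quantified 30 min later at room temperature.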
The depositor's hits bear a star; ? = inconclusive; nt = no result shown; [ ] = another dose, or the depositor's remark. Unless noted, the call rests on the fitted dose curve; in most records, active means well fitted curve in the direction sought with a large enough effect; inconclusive means small, poorly fitted or top-dose-only effect, or another doubt; inactive means no such curve, though single readings can be large; an effect the other way counts as inactive or inconclusive. Potency means the concentration at half of the fitted maximal effect.

SMILES	uPA surface inh	FLuc counter	Rab9 promoter act	SMN2 splice up	NPC1 promoter act	ELG1 genotoxic
O=C(/C(=N/N=C/c1ccc(O)c(O)c1O)c1ccccc1)c1ccccc1	-7%	-7%	-2%	3.2µM*	1%	-3%
COc1cccc(NC(=O)Cc2ccc3ccccc3c2)c1	16%	?	16%	nt	0%	-1%
N#CCC(=O)Nc1ccc(C(=O)OCC(=O)c2ccc3c(c2)OCCO3)cc1	1%	11µM*	?	-5%	?	12%
COCCCNC(=S)NNC(=O)c1ccc2c(c1)OCO2	4%	0%	13%	-2%	28%	1%
O=C(CSc1ncccn1)c1ccccc1Br	0%	?	3%	13µM*	1%	17%
COc1cccc(-c2nnc(NC(=O)c3cccc(F)c3)o2)c1	?	17µM*	1%	nt	0%	?
CCOC(=O)c1c(NC(=O)CN2CCCCC2)sc2c1CCN(C(=O)OCC)C2	11%	-1%	-18%	-39%	-8%	-6%
CCn1c(=O)cc(OCC(=O)N(C)c2ccc(OC)cc2)c2ccccc21	nt	2%	nt	6%	nt	nt
O=C(c1ccc(Cl)cc1)N1CCCCC1CCN1CCOCC1 (stereo not drawn)	nt	-6%	nt	-1%	nt	nt
O=C(COc1ccc2ccccc2c1)NNC(=O)Cc1cccc2ccccc12	-1%	3%	0%	-16%	-5%	1%
Cc1cccc2c(C(=O)N3CCN(c4ccccn4)CC3)cc(-c3cccc(Br)c3)nc12	?	-8%	-6%	nt	-4%	-19%
Cc1coc2c1c(C)cc1oc(=O)c(CC(=O)NCc3ccc(Cl)cc3)c(C)c12	nt	-7%	nt	13%	nt	nt
O=C(O)CSc1nnc(-c2ccccc2)o1	2%	-4%	5%	-15%	-5%	-2%
CCN(CC)C(=O)CSc1ncnc2sc(-c3ccccc3)cc12	-1%	11µM*	2.8µM*	-10%	?	?
Cc1ccc(C(=O)O)cc1-c1ccc(C=C2C(=O)c3ccccc3C2=O)o1	6%	17µM*	-4%	16%	0%	0%
CCSc1nsc(NC(=O)Nc2ccc(F)cc2F)n1	?	5.4µM*	?	nt	?	6%
NS(=O)(=O)c1ccc(N=NN2CCCCC2)cc1	-3%	17µM*	?	nt	?	11%
COc1ccc2c(Cl)c(C(=O)N/N=C3\CCCC(=O)C3)sc2c1	5%	17µM*	?	?	15%	2%
CC(C)(C)C1CCc2c(sc3nc(-c4cc5cc(Br)ccc5oc4=O)[nH]c(=O)c23)C1 (stereo not drawn)	nt	-13%	nt	nt	nt	nt
Fc1cccc2sc(Nc3nc4cc5c(cc4s3)OCCO5)nc12	-7%	1.2µM*	0.71µM*	?	4µM*	1.2µM*
CN1CC(=O)N(CC(=O)Nc2ccc(OC(F)(F)F)cc2)c2ccccc2C1=O	nt	1%	nt	nt	nt	nt
O=C(c1ccco1)N1CCC2(CCCN(c3ncccn3)C2)CC1	nt	nt	nt	-13%	nt	nt
CCOc1ccc(NC(=O)Cn2ccn3nc(-c4ccc(OC)c(OC)c4)cc3c2=O)cc1	nt	-7%	nt	nt	nt	nt
N=C1SCC(=O)N1c1nc(-c2ccccc2)cs1	4%	5.4µM*	2µM*	11µM*	2.2µM*	?
CCOc1ccc(/C=N/NC(=O)c2[nH]c3ccc(C)cc3c2C)cc1	-7%	11µM*	4%	nt	-3%	-2%
SMILES	uPA surface inh	FLuc counter	Rab9 promoter act	SMN2 splice up	NPC1 promoter act	ELG1 genotoxic
Cc1ccc(C(=O)Nc2ccc3c(c2)OCCO3)c(C)c1	-17%	0.3µM*	0.089µM*	nt	0.089µM*	?
CC(C)c1ccc2oc(-c3ccc(NC(=O)c4ncn[nH]4)cc3)nc2c1	-21%	1.5µM*	?	?	?	9.2µM*
CC(C)(C)C(=O)c1cnc(Nc2ccccc2Cl)s1	-5%	2.4µM*	nt	13µM*	nt	nt
CN(C)c1ccc(C=NCC2COc3ccccc3O2)cc1 (stereo not drawn)	2%	12µM*	-4%	nt	-5%	3%
COc1ccc(CNC(=O)Cn2nc(C(F)(F)F)c3c2CCC3)cc1	4%	1%	-1%	11µM*	6%	-6%
O=C(O)c1ccc(N/N=C/c2cn(Cc3ccc(F)cc3)c3ccccc23)cc1	-21%	8.5µM*	2.8µM*	nt	2µM*	12µM*
Cc1noc(C)c1C(=O)N1CCC2(CC1)CN(c1ccccn1)C2	nt	nt	nt	-14%	nt	nt
COc1ccc(NC(=O)N(C)C[C@H]2Oc3c(NC(=O)C4CC4)cccc3C(=O)N([C@H](C)CO)C[C@@H]2C)cc1	0%	nt	nt	nt	nt	3%
COc1ccc(/C=C/C(=O)Oc2ccc(C)cc2)cc1	-19%	12µM*	10%	nt	-3%	-1%
CCCCNC(=O)C1CCCN(S(=O)(=O)CCC)C1 (stereo not drawn)	nt	3%	nt	nt	nt	nt
COc1cc(C(=O)Nc2nc3ccc(S(C)(=O)=O)cc3s2)cc(OC)c1C	3%	-10%	1%	nt	0%	-2%
O=C(CCNC(=O)c1ccccc1Cl)N/N=C\c1ccc(O)cc1	3%	-12%	-10%	nt	0%	1%
O=C(c1cc(-c2cccc(Cl)c2)nc2ccccc12)N1CCN(c2ccccn2)CC1	-5%	19µM*	11%	nt	5%	-22%
Oc1ccc(-c2csc(NCc3ccco3)n2)cc1	-13%	11µM*	28%	25%	26%	18µM*
O=Cc1ccc(N2CCCC2)c([N+](=O)[O-])c1	-5%	-2%	-3%	-3%	-3%	1%
CCCOc1ncnc2c1[nH]c1ccc(C)cc12	?	1.2µM*	?	nt	2.8µM*	?
O=C(C[n+]1cc(-c2ccc(F)cc2)n2c1CCC2)N1c2ccccc2Sc2ccccc21	-1%	2.4µM*	2.8µM*	76%	?	?
O=C(Nc1ccc(F)cc1)c1nc[nH]c1C(=O)O	-7%	-6%	0%[1.84 µM]	nt	-7%	0%
CCOc1cccc2sc(NN)nc12	0%	?	-3%	-18%	-2%	7%
Cc1ccc(-c2noc(-c3cc(-c4ccc(F)cc4)n[nH]3)n2)cc1	nt	-10%	nt	nt	nt	nt
COc1ccc(Cc2nc(-c3ccccn3)no2)cc1	4%	?	?	?	3.5µM*	18%
Cc1cccc(OCc2ccc(C(=O)Nc3cc(C)on3)o2)c1	3%	-2%	5%	nt	9%	1%
Cc1cc(-c2ccc(Br)cc2)n[nH]1	-1%	19µM*	?	?	?	?
COc1cc2c(cc1OC)C(c1c[nH]c3ccccc13)NCC2 (stereo not drawn)	nt	nt	nt	-8%	nt	nt

Screens: PubChem, National Center for Advancing Translational Sciences (NCATS)
